This is an account of results in PubChem BioAssay.

Active and inactive are the calls of the source.

In test [1] the test system is Plasmodium falciparum Sir2 (PF13_0152, Sir2A). Put plainly: Plasmodium falciparum Sir2A binding compounds – biochemical, small-molecule microarray, 635 nm fluorescence, primary screen (AID 1098).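 Note: score merges spot fluorescence intensity with its signal-to-noise ratio.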 The following applies: fluorescence 635 nm, higher = more signal.
The nature of test [2]: probe aDKK1 binding to arrayed compounds – biochemical, biotinylated probe, 635/667 nm fluorescence, primary screen (AID 1099).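 Note: score merges 667nm spot fluorescence with signal to noise across triplicate slides.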 The following applies: small-molecule microarray, higher = more signal.
A short description of test [3]: probe aCHRDL2 binding to arrayed compounds – biochemical, biotinylated probe, 635/667 nm fluorescence, primary screen (AID 1100). As to conditions: small-molecule microarray, higher = more signal.
Test [4] can be described thus: change in splice reporter luminescence, either direction, cell-based, HEK293, spliceosome inhibition project, primary screen (AID 1101).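 Note: HEK293 cells carrying a splicing-competent luciferase reporter gene; test concentration not given here.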 The following applies: HEK293 splicing luciferase reporter, 24 h, higher = more signal, called active from +8 up or from −8 down. Background: In a reporter assay the amount or activity of a reporter protein is the signal.
Test [5] deals with Fibroblast growth factor 10 (Homo sapiens) (UniProt O15520). The test can be described thus: compounds binding fibroblast growth factor 10 – biochemical, small-molecule microarray, 635 nm fluorescence, primary screen (AID 1102). As to conditions: FGF10 binding, fluorescence 635 nm, higher = more signal.
Test [6] deals with glycogen synthase kinase-3 (GSK3A per assay name; protocol says GSK3B). Put plainly: compounds binding glycogen synthase kinase-3 – biochemical, small-molecule microarray, 635 nm fluorescence, GSK3A, primary screen (AID 1103). Note: the record names both GSK3A and GSK3B. As to conditions: fluorescence 635 nm, higher = more signal.
Test [7] deals with Epidermal growth factor receptor (Homo sapiens) (UniProt P00533). Put plainly: compounds binding epidermal growth factor receptor – biochemical, small-molecule microarray, 635 nm fluorescence, primary screen (AID 1104).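 Note: score merges 667 nm emission intensity with spot signal to noise over triplicate slides.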 As to conditions: EGFR binding, higher = more signal.
The target of test [8] is Follistatin-related protein 3 (Homo sapiens) (UniProt O95633). Put plainly: compounds binding follistatin-related protein 3 – biochemical, small-molecule microarray, 635 nm fluorescence, primary screen (AID 1105).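 Note: score merges emission near 667 nm and signal to noise per printed spot across three slides.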 As to conditions: FSTL3 binding, higher = more signal.
Test [9] deals with Dickkopf-related protein 1 (Homo sapiens) (UniProt O94907). The test can be described thus: small molecules binding DKK1 protein – biochemical, small-molecule microarray, 635 nm fluorescence scan, primary screen (AID 1106).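 Note: score merges emission near 667 nm with signal to noise over three replicate slides.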 The following applies: higher = more signal.
In test [10] the test system is Inhibin beta A chain (activin A). Put plainly: small molecules binding activin A – biochemical, small-molecule microarray, 635 nm fluorescence scan, primary screen (AID 1107).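 Note: mouse activin A protein probed at 4.33 µg/mL on printed slides; score merges bound-protein fluorescence near 667 nm with spot signal-to-noise.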 As to conditions: INHBA, higher = more signal.
The subject of test [11] is Human papillomavirus type 1a protein E7 (residues 44-93). The test can be described thus: small molecules binding HPV E7 44-93 – biochemical, small-molecule microarray, residues 44-93, 635 nm fluorescence, primary screen (AID 1108).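 Note: E7 fragment applied at 1 µg/mL in TBST for 1 h at 4 C; score combines spot fluorescence with its signal to noise ratio.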 As to conditions: fluorescence 635 nm, higher = more signal.
A short description of test [12]: hepatitis C replication reporter changes, two-sided – Huh7 cells, luciferase reporter, HCV replication inhibitor project, primary screen (AID 1109).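 Note: huh7 hepatoma cells harbouring a luciferase neomycin HCV replicon reporter; luciferase luminescence as measure of HCV replicon replication; test concentration not given here.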 As to conditions: Huh7 HCV replicon luciferase reporter, 48 h; higher = more signal.
The target of test [13] is Left-right determination factor 2 (Homo sapiens) (UniProt O00292). Put plainly: small molecules binding LEFTY2 protein – biochemical, small-molecule microarray, 635 nm fluorescence scan, primary screen (AID 1110). The following applies: higher = more signal.
The target of test [14] is Calmodulin-1 (Homo sapiens) (UniProt P0DP23). Put plainly: small molecules binding calmodulin-1 with EGTA – biochemical, small-molecule microarray, Cy5-labelled CALM1, profiling panel (AID 1111).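 Note: labelled calmodulin applied in Tris saline Tween buffer holding calcium plus EGTA and DTT.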 The following applies: Cy5-CALM1 binding fluorescence, higher = more signal.
For test [15] the target is unchanged. The test can be described thus: small molecules binding Ca-loaded calmodulin-1 – biochemical, small-molecule microarray, Cy5-labelled CALM1, plus calcium, artefact control for SMM control-protein annotation, profiling panel (AID 1112).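 Note: score merges spot fluorescence with signal to noise from triplicate slides.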 As to conditions: Cy5-CALM1 binding fluorescence, higher = more signal.
Test [16] is described as follows: probe aWnt5a binding to arrayed compounds – biochemical, biotinylated probe, 635/667 nm fluorescence, primary screen (AID 1113).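 Note: score merges 667 nm fluorescence intensity with signal-to-noise per printed feature.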 As to conditions: small-molecule microarray, higher = more signal.
Test [17] is described as follows: probe aShh binding to arrayed compounds – biochemical, biotinylated probe, 635/667 nm fluorescence, primary screen (AID 1114).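 Note: probe is biotin-labelled aShh protein from a stem cell growth factor screen; measures binding of labelled protein to compounds printed on the slide; score merges feature fluorescence at 667 nm with signal-to-noise.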 As to conditions: small-molecule microarray, higher = more signal.
Test [18] is described as follows: probe aNog binding to arrayed compounds – biochemical, biotinylated probe, 635/667 nm fluorescence, primary screen (AID 1115).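 Note: probe is biotinylated aNog protein used at 0.15 µg/mL for 1 h at 4 C; z-score combines 667 nm fluorescence of each spot with its signal to noise.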 As to conditions: small-molecule microarray, higher = more signal.
The target of test [19] is Torsin-1A-interacting protein 1 (Homo sapiens) (UniProt Q5JTV8). The test can be described thus: compound microarray binding of lysate hLAP1 – cell lysate, small-molecule microarray, COS7 lysate, 635/667 nm fluorescence, primary screen (AID 1116). As to conditions: 635 nm fluorescence, higher = more signal.
In test [20] the target is Alpha-bungarotoxin (Bungarus multicinctus) (UniProt P60615). The test can be described thus: compounds binding labelled alpha-BTX control protein – biochemical, small-molecule microarray, Alexa647 label, 635/667 nm fluorescence, artefact control for SMM control protein annotation, profiling panel (AID 1117). The following applies: alpha-BTX-A647 binding fluorescence, higher = more signal.
Chain of Alpha-bungarotoxin (Bungarus multicinctus) (P60615 whole entry, looked up): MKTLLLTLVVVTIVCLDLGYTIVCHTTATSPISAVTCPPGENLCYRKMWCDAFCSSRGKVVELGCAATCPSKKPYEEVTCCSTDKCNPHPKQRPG

Chain of Fibroblast growth factor 10 (Homo sapiens) (O15520 whole entry, looked up): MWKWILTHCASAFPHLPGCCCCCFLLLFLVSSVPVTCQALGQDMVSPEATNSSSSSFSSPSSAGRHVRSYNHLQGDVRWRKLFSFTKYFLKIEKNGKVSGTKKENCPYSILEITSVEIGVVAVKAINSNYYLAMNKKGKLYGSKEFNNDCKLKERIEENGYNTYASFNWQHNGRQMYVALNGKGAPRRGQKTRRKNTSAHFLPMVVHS
Chain of Dickkopf-related protein 1 (Homo sapiens) (O94907 whole entry, looked up): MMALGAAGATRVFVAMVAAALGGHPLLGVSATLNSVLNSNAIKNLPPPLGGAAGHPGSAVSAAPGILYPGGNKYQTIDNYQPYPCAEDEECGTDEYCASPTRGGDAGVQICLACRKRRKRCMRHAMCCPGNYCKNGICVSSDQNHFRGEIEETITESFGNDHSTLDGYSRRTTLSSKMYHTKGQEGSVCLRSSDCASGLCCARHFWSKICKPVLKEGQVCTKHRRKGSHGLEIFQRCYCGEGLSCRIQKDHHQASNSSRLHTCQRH
Chain of Torsin-1A-interacting protein 1 (Homo sapiens) (Q5JTV8 whole entry, looked up): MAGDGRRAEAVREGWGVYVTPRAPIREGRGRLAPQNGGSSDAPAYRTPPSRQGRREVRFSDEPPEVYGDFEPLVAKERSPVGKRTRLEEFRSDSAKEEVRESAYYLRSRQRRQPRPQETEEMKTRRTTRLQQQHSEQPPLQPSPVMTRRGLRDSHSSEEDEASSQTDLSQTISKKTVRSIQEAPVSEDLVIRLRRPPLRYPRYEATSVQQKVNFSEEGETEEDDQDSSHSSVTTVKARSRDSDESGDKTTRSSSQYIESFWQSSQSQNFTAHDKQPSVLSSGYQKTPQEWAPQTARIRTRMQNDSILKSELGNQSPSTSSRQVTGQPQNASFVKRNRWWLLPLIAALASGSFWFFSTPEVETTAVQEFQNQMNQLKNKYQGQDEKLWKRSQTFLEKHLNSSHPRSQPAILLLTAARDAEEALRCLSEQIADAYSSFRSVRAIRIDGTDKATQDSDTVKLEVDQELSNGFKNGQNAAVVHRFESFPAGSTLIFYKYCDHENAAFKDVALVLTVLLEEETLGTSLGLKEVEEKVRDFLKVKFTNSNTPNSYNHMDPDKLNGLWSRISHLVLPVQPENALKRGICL
Chain of Epidermal growth factor receptor (Homo sapiens) (P00533 whole entry, looked up): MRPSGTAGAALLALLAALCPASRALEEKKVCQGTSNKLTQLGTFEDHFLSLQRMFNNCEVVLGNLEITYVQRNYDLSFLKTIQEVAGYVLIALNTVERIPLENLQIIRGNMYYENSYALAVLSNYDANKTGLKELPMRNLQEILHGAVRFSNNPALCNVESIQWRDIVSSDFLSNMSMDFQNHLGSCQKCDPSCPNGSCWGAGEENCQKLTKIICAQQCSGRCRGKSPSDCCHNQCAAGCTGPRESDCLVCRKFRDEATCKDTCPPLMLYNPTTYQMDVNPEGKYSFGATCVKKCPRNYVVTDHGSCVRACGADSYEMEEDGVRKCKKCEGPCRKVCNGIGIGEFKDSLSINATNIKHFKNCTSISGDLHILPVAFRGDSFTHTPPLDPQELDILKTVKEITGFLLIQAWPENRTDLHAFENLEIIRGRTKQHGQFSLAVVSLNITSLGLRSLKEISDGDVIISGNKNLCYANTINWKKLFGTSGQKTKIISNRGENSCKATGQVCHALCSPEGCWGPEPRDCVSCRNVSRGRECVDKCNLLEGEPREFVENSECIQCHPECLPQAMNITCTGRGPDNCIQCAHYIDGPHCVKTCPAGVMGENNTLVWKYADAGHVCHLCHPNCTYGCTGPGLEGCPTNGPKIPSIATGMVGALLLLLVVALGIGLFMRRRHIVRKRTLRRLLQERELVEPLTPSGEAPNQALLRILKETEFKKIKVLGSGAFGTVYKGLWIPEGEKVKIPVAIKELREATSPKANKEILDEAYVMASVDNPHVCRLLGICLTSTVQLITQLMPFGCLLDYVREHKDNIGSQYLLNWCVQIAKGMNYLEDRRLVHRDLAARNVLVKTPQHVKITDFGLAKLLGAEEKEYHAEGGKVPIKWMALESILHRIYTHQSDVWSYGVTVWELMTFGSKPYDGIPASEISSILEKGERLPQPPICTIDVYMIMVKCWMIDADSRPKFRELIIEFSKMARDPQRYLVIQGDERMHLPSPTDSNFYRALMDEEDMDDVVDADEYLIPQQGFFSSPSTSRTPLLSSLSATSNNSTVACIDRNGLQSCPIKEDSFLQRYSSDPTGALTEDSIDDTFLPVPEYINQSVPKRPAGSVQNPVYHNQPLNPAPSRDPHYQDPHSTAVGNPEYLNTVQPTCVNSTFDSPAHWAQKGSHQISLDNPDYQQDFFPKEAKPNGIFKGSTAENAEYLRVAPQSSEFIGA
Chain of Follistatin-related protein 3 (Homo sapiens) (O95633 whole entry, looked up): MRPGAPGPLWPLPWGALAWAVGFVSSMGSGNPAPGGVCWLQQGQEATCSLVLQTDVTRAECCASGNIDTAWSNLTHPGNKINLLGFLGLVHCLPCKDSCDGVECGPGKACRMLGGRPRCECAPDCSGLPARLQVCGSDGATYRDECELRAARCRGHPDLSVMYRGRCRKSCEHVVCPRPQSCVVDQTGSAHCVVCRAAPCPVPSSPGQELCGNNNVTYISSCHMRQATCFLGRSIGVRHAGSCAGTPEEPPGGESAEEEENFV
Chain of Left-right determination factor 2 (Homo sapiens) (O00292 whole entry, looked up): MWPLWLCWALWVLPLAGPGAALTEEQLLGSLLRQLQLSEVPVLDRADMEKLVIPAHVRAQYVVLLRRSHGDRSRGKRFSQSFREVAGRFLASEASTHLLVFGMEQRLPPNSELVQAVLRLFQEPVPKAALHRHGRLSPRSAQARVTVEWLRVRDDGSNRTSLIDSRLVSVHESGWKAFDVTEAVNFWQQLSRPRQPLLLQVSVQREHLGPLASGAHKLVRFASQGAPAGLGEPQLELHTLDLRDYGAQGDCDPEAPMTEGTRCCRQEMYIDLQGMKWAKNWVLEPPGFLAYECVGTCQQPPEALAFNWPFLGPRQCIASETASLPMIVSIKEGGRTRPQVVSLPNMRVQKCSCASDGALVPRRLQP

Regarding `CO[C@H]1O[C@H](CO)[C@@H](OC(=O)Nc2ccc(Oc3ccccc3)cc2)[C@H](OC(=O)Nc2ccccc2-c2ccccc2)[C@H]1OC(=O)Nc1ccccc1-c1ccccc1`, the composite z-score amounted to 1.35 in test [1]; 0.542 in test [2]; 0.748 in test [3]; 1.14 in test [5]; 1.34 in test [6]; 0.528 in test [7]. Also, the composite z-score in [8] worked out at 1.36; in test [9], 0.538; in test [10], 0.187; in test [11], 0.383; in test [13] it was 0.975; in test [14] it was 2.09. Moreover, the composite z-score in test [15] is -0.107; in test [16] it was 0.0676; in test [17], 0.11; in test [18], 0.786; in test [19], 1.77; in test [20] it was 2.98. The z-score was 2.76 (inactive) in test [4] and -3.97 in test [12].

With `CC(C)(C)OC(=O)CC[C@]1(C(=O)N2CCCCC2)N=C(c2ccc(OCCCO)cc2)O[C@H]1c1ccccc1`, the composite z-score in test [1] amounted to 1.73; in test [2], 0.464; in [3] it was 0.56; in [5], 1.2; in test [6], 1.29; in [7], 0.494. Besides, the composite z-score in test [8] was 1.37; in test [9], 0.691; in [10], 0.556; in [11], 1.37; in test [13] it was 0.538; in test [14] it was 1.68. For the same compound, the composite z-score was -0.0194 in [15]; 0.0919 in test [16]; -0.138 in test [17]; 0.248 in [18]; 1.89 in [19]; 2.02 in test [20]. In addition, the z-score in [4] was -0.767 (inactive); in [12] it was -1.66.

Turning to `COC(=O)Cn1c(C(=O)N2CCCC2)cc2c1C[C@H]1CN(C(=O)c3ccccc3)[C@@](Cc3ccccc3)(C(=O)OC)[C@@H]21`, the composite z-score in test [1] was 0.473; in [2], 0.789; in test [3] it was 1.09; in test [5] it was 0.0175; in [6], -0.838; in [7], -0.282. Further, the composite z-score is 0.105 in [8]; -0.837 in test [9]; 0.632 in test [10]; 0.225 in test [11]; -0.0875 in [13]; 0.79 in [14]. In addition, the composite z-score was 0.589 in [15]; -0.006 in test [16]; 0.0639 in test [17]; -0.374 in test [18]; 0.261 in [19]; 0.236 in [20]. The results for the z-score in test [4] and in [12] were 0.309 (inactive) and -1.02, respectively.

In the case of `CO[C@H]1O[C@H](CO)[C@@H](OC(=O)CCc2ccccc2)[C@@H]2OC(=O)[C@H](Cc3cccc(Br)c3)C/C=C/C[C@@H](Cc3cccc(Br)c3)C(=O)O[C@@H]12`, the composite z-score was 1.6 in test [1]; 0.385 in test [2]; 0.874 in test [3]; -0.487 in [5]; -0.78 in test [6]; -1.49 in test [7]. Also, the composite z-score in test [8] was -0.753; in [9], -0.402; in test [10], 0.951; in test [11] it was 0.234; in test [13], -0.798; in test [14], -0.638. In addition, the composite z-score in test [15] is -0.282; in [16] it was -0.0819; in test [17], 0.103; in test [18], 0.146; in test [19] it was -0.0066; in [20], 2.14. The z-score in test [4] is -2.19 (inactive); in test [12] it was -0.93.

Regarding `COc1ccc(-c2cc3c(c(-c4ccccc4)n2)[Si](C(C)C)(C(C)C)O[C@H]3c2ccccc2)cn1`, the composite z-score in [1] is -0.309; in test [2], -0.0513; in test [3] it was -0.131; in test [5] it was 0.22; in [6] it was 0.176; in test [7], 0.0928. Also, the composite z-score in test [8] was 0.352; in test [9], 0.0263; in test [10], 0.605; in test [11], 0.656; in test [13], -0.152; in test [14], 0.136. The composite z-score was -0.265 in [15]; -0.0512 in [16]; -0.0626 in test [17]; -0.216 in test [18]; -0.126 in [19]; 0.599 in test [20]. The z-score is 0.96 (inactive) in test [4] and -1.4 in [12].
